From PubChem BioAssay
Cruzain inh Det: qHTS Assay for Promiscuous and Specific Inhibitors of Cruzain (with detergent) | Cruzipain (Trypanosoma cruzi), P25779 | purified cruzain, Z-FR-AMC fluorescence, 0.01% Triton | Potency, µM, for the others: max response, negative = inhibition, most hits filed as inhibitors | hit rate 0.43% among 200,000 | AID 1478, 2009;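 also: plate controls were neutral wells for no effect and buffer without enzyme for full effect; nearly all actives have a fitted effect of over 40% in size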
Target sequence (P25779 123-467 limits assumed): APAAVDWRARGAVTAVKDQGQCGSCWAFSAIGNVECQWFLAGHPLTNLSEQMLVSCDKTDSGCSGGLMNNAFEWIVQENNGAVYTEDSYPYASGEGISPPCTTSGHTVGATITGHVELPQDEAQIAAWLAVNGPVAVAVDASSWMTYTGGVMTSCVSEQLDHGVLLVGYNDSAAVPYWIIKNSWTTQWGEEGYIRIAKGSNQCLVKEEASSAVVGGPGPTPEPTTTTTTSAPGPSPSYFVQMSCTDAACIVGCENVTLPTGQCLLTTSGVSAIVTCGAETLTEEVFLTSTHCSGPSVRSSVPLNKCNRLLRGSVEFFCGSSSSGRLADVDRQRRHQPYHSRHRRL
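In this qHTS format, compounds are incubated with 1.5 nM cruzain for 15 min at room temperature before 2 uM Z-FR-AMC is added. Release of AMC is followed at 360/450 nm, and progress is taken as the 60 s fluorescence difference.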
Cruzain inh noDet: qHTS Assay for Promiscuous and Specific Inhibitors of Cruzain (without detergent). purified cruzain, Z-FR-AMC fluorescence, no detergent. Potency, µM, inactives show max response, negative = inhibition, hits mostly inhibitors. hit rate 2.3% among 200,000;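 also: plate controls were enzyme without inhibitor for no effect and buffer without enzyme for full effect; nearly all actives have a fitted effect of over 40% in size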
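Detergent-free condition (0.00005% Triton X-100) in acetate buffer pH 5.5 with DTT. 1.5 nM enzyme and compound were pre-mixed 15 min, then 2 uM Z-FR-AMC substrate added; reaction progress from fluorescence change between first and third reads (60 s).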
An asterisk follows results filed as active; ? = inconclusive. Shown are actives, neighbours in structure and some others; about 2.6% of the full set was active somewhere. Calls follow the shape of the dose curve; as a rule, active = well fitted curve in the direction sought with a large enough effect; inconclusive = small, poorly fitted or top-dose-only effect, or another doubt; inactive = no such curve, though single readings can be large; an effect the other way counts as inactive or inconclusive. Potency is read from the fitted curve at half-maximal effect.

SMILES | Cruzain inh Det | Cruzain inh noDet
Cc1oc(-c2ccccc2Cl)nc1CS(=O)(=O)CC(=O)NCc1ccc(F)cc1 | -11.5% | ?
CN(C)c1ccc(C(=S)N2CCCCCC2)cc1 | 14.1µM* | 6.31µM*
CSc1nc2ccccc2cc1/C=C(\C#N)c1ccccc1 | -9.9% | -2.1%
COc1ccc(N2C(=O)CSC23C(=O)N(Cc2ccccc2F)c2ccccc23)cc1Cl (stereo not given) | -8.0% | ?
Cc1nc(NC(=O)c2ccccc2)sc1-c1csc(Nc2cccc(Cl)c2)n1 | 6.4% | 10µM*
O=C(Cn1c(=O)n(Cc2ccco2)c(=O)c2c3c(sc21)CCCCC3)Nc1ccccc1 | 28.2µM* | ?
CN(C)c1ccc(C(=C2C=CC(=[N+](C)C)C=C2)c2c(O)c(S(=O)(=O)O)cc3cc(S(=O)(=O)O)ccc23)cc1 | -2.1% | -4.8%
O=C(Nc1cc(Cl)cc(Cl)c1)c1ccc(F)c(S(=O)(=O)N2CCCC2)c1 | -2.6% | 25.1µM*
CCNc1nc(SC(C(C)=O)C(C)=O)nc(N(C)C)n1 | 5.0% | -2.4%
CCOC(=O)Cn1c(=O)oc2cc(S(=O)(=O)N3CCN(c4ccc(Cl)cc4)CC3)ccc21 | 0.8% | -13.8%
CC1=C(C(=O)Nc2ccc(C)cc2C)C(c2cccs2)n2nc(SCc3ccc(Cl)cc3)nc2N1 (stereo not given) | -0.2% | 2.5%
CCc1ccc(C2CC(=O)Oc3c2c(=O)n(C)c2ccccc32)cc1 (stereo not given) | -3.8% | 5.6%
O=C(/C=C/c1ccco1)NC(=S)Nc1ccccn1 | -9.9% | -6.7%
CC(C)C[C@@H](CC(=O)N[C@@H](CCC(=O)O)CC(=O)O)NC(=O)[C@@H]1CNCC[C@H]1NC(=O)C[C@H](CCCN)NC(=O)C[C@H](CO)NC(=O)[C@@H]1CNCC[C@H]1N | 4.2% | -1.5%
O=C(Cn1cnc2c(cnn2-c2ccc(F)cc2)c1=O)NCC1CCCO1 (stereo not given) | 3.9% | -3.9%
COc1ccc(/C=C2\SC(=NCc3ccccc3)NC2=O)cc1 | -8.2% | 4.2%
Cc1ccccc1N=Nc1ccc(O)c2ncccc12 | 0.1% | 20µM*
COc1ccc(NC(=O)C(Cc2c[nH]c3ccccc23)NC(=O)OC(C)(C)C)cc1 (stereo not given) | -8.3% | -0.5%
Cc1ccc2c(CC(=O)Nc3ccc(S(=O)(=O)N4CCCCC4C)cc3)coc2c1C (stereo not given) | -5.6% | ?
N#C/C(=C\c1ccc(OC(=O)c2ccc(Cl)s2)cc1)c1nc2ccccc2[nH]1 | -24.8% | 3.98µM*
CCCCCn1c(=O)[nH]c2cc(C(=O)NCc3ccc(C)cc3)ccc2c1=O | 0.4% | 8.3%
COCCn1c(=O)[nH]c(=O)c2c(C(F)(F)F)cc(-c3cccs3)nc21 | -17.0% | ?
O=C(CSc1nnnn1-c1ccc2c(c1)OCCO2)c1cccc2c1OCCO2 | 0.2% | 25.1µM*
O=C(CSc1nc2ccccc2o1)Nc1nc(-c2ccccc2)c(-c2ccccc2)s1 | -0.5% | 12.6µM*
O=C(c1ccco1)[C@@H]1[C@@H]2C(=O)N(c3ccc(Br)cc3)C(=O)[C@@H]2C2c3ccccc3C=CN21 (stereo not given in full) | -3.7% | 12.6µM*
SMILES | Cruzain inh Det | Cruzain inh noDet
c1ccc2c(c1)c1cccc3ccc4cccc2c4c31 | 2.1% | 15.8µM*
Cc1ccccc1NCc1ccc(O)c2ncccc12 | -6.4% | 6.4%
COc1cc(NC(=O)COC(=O)CNC(=O)c2ccc(Cl)cc2)c(C)cc1[N+](=O)[O-] | 12.6µM* | 10µM*
O=C(NC(=S)Nc1cc(-c2nc3ccccc3[nH]2)ccc1Cl)c1ccc2c(c1)OCO2 | 17.8µM* | 31.6µM*
O=C(c1cc(C(F)(F)F)cc(C(F)(F)F)c1)N1CCC[C@@]2(CCN(c3ccccc3)C2)C1 | -1.4% | -9.3%
COc1ccc(C2CC(=O)C(C=NCCN3CCN(C(C)=O)CC3)=C(O)C2)cc1OC (stereo not given) | 2.2% | -11.3%
CCCn1c(C)nc2c(NCCCN(CC)CC)nc(C)nc21 | -4.8% | -8.5%
Oc1ccccc1C1=Nc2nc3ccccc3n2C(c2ccccc2)C1 (stereo not given) | -4.7% | 25.1µM*
C(=N/Nc1nnc2c(n1)[nH]c1ccccc12)/c1cccnc1 | -4.3% | -1.1%
Cc1ccc2oc(-c3cccc(NC(=S)NC(=O)c4cccs4)c3)nc2c1 | -0.1% | ?
O=C(O)COc1ccccc1/C=C1\SC(=S)N(/N=C/c2ccccc2O)C1=O | 28.2µM* | ?
c1cc2ccc3cccc4ccc(c1)c2c34 | -0.6% | -13.4%
COc1ccc(CNC(=O)c2ccc3c(c2)N(C)C(=O)C2CCCCN32)cc1OC (stereo not given) | -3.7% | -6.2%
CC1CCN(c2nc3ccccc3nc2SCC(=O)Nc2ccccc2C(C)C)CC1 | -7.3% | -6.4%
COc1cc(OC)cc(N2C(=O)N(Cc3ccc(C(C)(C)C)cc3)c3ccccc3S2(=O)=O)c1 | 0.7% | 3.98µM*
Cc1ccc(-n2c(C)cc(/C=N/NC(=O)CC3(C)OCCO3)c2C)cc1 | -7.5% | -1.8%
CSc1ccc(/C=C/c2nc3ccccc3n2S(=O)(=O)c2cccc(Cl)c2)cc1 | -11.1% | -0.6%
COc1cc(S(=O)(=O)N2CCC(c3nc4ccccc4s3)CC2)ccc1S(=O)(=O)N1CC(C)CC(C)C1 (stereo not given) | 4.0% | 3.98µM*
CCOC(=O)N1CCN(C(=O)Cc2ccc(Cl)cc2)CC1 | 7.0% | -1.5%
COc1ccc(-c2[nH]n(-c3ccc([N+](=O)[O-])cc3)c(=O)c2C=NCc2ccc(F)cc2)cc1 | -5.6% | 25.1µM*
COc1ccc(N2C(=O)CC(S/C(N)=N/N=C(\C)c3cccs3)C2=O)cc1 (stereo not given) | -12.8% | 0.0%
COc1ccc2c(c1)c1nnc(SCC(=O)N3C(C)CCCC3C)nc1n2C (stereo not given) | 17.8µM* | -17.1%
CN(C)CCn1c(=O)n(Cc2ccco2)c(=O)c2c3c(sc21)CCCCC3 | 4.7% | 5.0%
COc1ccc(OCCSCc2nnc(NC(=O)Nc3ccc(Cl)cc3)s2)cc1 | -2.1% | 12.6µM*
COc1cccc(C(=O)/C=C/c2ccc(N3CCCCC3)c([N+](=O)[O-])c2)c1 | -4.8% | 6.3%
SMILES | Cruzain inh Det | Cruzain inh noDet
COc1cccc(CNc2cc(CSc3ccc(Cl)cc3)nc(C)n2)c1 | -21.3% | 3.3%
O=C(CSc1nnc(COc2ccc3c(c2)CCCC3)o1)Nc1ccc(F)cc1 | 2.2% | 25.1µM*
CCCCCCNc1nc(NCc2ccco2)nc(OCC)n1 | -4.5% | -0.6%
O=C(Nc1ccc(Br)cc1)c1ccc(F)c(S(=O)(=O)N2CCCc3ccccc32)c1 | 0.4% | ?
Cc1ccc(N2CCN(c3cc(C)nc4c(-c5ccc(Cl)cc5)c(C)nn34)CC2C)cc1 (stereo not given) | 1.1% | -9.0%
COc1ccc(C(=O)N2CCN(c3cccc(Cl)c3)CC2)cc1 | -5.3% | 11.8%
CCCCC[C@H](O)/C=C/C=C\C/C=C\CCCCCCC(=O)O | -1.7% | -0.9%
Cc1nc(NC(=O)c2ccccc2)sc1-c1csc(Nc2ccc(F)cc2)n1 | -2.8% | 15.8µM*
Cc1ccc(C(=O)c2cn(Cc3cccc(Cl)c3)c3nc(C)ccc3c2=O)cc1 | -7.5% | -29.5%
Cc1ccc(-n2nnnc2SCC(=O)Nc2ccc3c(c2)OCCO3)cc1C | -5.0% | -4.7%
